In this assay the test system is HCoV-OC43. Also on record: species or system RD; HTS, protection from HCoV-OC43 induced cell death, luminescent cell viability (CellCounting-Lite 2.0), inhibition rate. The settings on record: 24 h post infection, 1 h compound pre-incubation, 10 µM, inhibitor.

Where two headings read alike, the source gives them in different places. Hit rate of the full screen: of about 3,300 compounds, about 60 (2%) showed an effect of 50% or more. The list comes from a sample in which strong results are over-represented; it also holds similar structures and randomly drawn compounds.

Take `CN1C[C@@H]2C[C@H](C1)c1cccc(=O)n1C2` [N-Methylcytisine]: the “OC43 Inhibition rate” value was -2.8%.
The same measure, in the same setting: to `C=C1CCOC1=O` [Tulipalin A] belongs 28.2%; to `Oc1ccc2ccc3cccc4ccc1c2c34` [1-Hydroxypyrene], 16.8%; to `CC1(C)[C@@H](O)CC[C@]2(C)[C@H]3CC=C4[C@@H]5C[C@@]6(C)C[C@H](OC6=O)[C@]5(C)CC[C@@]4(C)[C@]3(C)CC[C@@H]12` [Wilforlide A], 0.1%.
Same read-out and setting: in the case of `O=C(N[C@@H](Cc1ccccc1)C(=O)N[C@H](CO)Cc1ccccc1)c1ccccc1` [Aurantiamide] it was 1%; in that of `COc1c(CC=C(C)C)c(O)cc2oc(=O)c(-c3ccc(O)cc3O)cc12` [Glycycoumarin], 0.9%.
Still for that read-out and setting: to `COc1c(CC=C(C)C)c(O)cc2oc(=O)c3c4ccc(O)cc4oc3c12` [Neoglycyrol] belongs 113.3%; to `CC(C)=CCc1cc2c(cc1O)oc(=O)c1c3ccc(O)cc3oc21` [Psoralidin], 0%.
In the case of `Cc1c(C)c2c(c(C)c1O)CC[C@@](C)(CCCC(C)CCCC(C)CCCC(C)C)O2` (stereo in doubt) [rel-α-Vitamin E], the “OC43 Inhibition rate” value worked out at 5.5%.
`CC1(C)CC[C@]2(C(=O)O[C@@H]3O[C@H](CO)[C@@H](O)[C@H](O)[C@H]3O)CC[C@]3(C)C(=CC[C@@H]4[C@@]5(C)CC[C@H](O[C@@H]6O[C@H](C(=O)O)[C@@H](O[C@@H]7O[C@@H](CO)[C@H](O)[C@H]7O)[C@H](O)[C@H]6O)C(C)(C)[C@@H]5CC[C@]43C)[C@@H]2C1` [Araloside A]: the “OC43 Inhibition rate” value came to 1.5%.
The same measure, in the same setting: in the case of `COc1cc2oc(-c3ccccc3)cc(=O)c2c(OC)c1OC` [5,6,7-Trimethoxyflavone] it was 0.1%; in that of `COc1cc(-c2c3c(c(O)c4cc5c(cc24)OCO5)COC3=O)cc(OC)c1OC` [Tetradehydropodophyllotoxin], 1%; in that of `COc1c(C)c2c(c(O)c1C/C=C(\C)CCC(=O)O)C(=O)OC2` [Mycophenolic acid], 36.2%.
On the same count and under the same terms, to `COC(=O)CC/C(C)=C/Cc1c(O)c2c(c(C)c1OC)COC2=O` [Methyl mycophenolate] belongs 61.8%; to `O=C(O)c1cn[nH]c1` [4-Carboxypyrazole], 0.1%; to `C=C(C(=O)O)[C@@H]1CC[C@@H](C)[C@@H]2CCC(C)=C[C@@H]21` [Artemisic acid], 4.6%.
`Cc1ncc(C[n+]2csc(CCO)c2C)c(N)n1` [Thiamine monochloride]: the “OC43 Inhibition rate” value (OC43 Inhibition rate, 24 h) was 2.4%.
With `C[S@@+]([O-])CCCCN=C=S` [(R)-sulforaphane], the “OC43 Inhibition rate” value was 71.2%.

Source of the values: paper PMC12431657, “Discovery and mechanistic insights of dibenzoylmethane as a broad spectrum inhibitor of coronavirus” (PLOS Pathogens, 2025).
